Inconclusive results are not listed. Entries that show only a call come without a potency. Active and inactive are the calls of the source. Unless noted, the call rests on the fitted dose curve.
Tests used:
[1] = qHTS for Inhibitors of the Functional Ribonucleoprotein Complex (vRNP) of Lassa (LASV) Arenavirus: LASV Primary Screen - GLuc reporter signal (AID 1347082; calls by dose curve; tested in HEK293 reporter line; further: nearly all actives have a fitted effect of over 60% in size)
[2] = qHTS for Inhibitors of the Functional Ribonucleoprotein Complex (vRNP) of Lassa (LASV) Arenavirus: Viability assay - alamar blue signal for LASV Primary Screen (AID 1347083; calls by dose curve; tested in HEK293 reporter line; further: nearly all actives have a fitted effect of over 80% in size)
[3] = qHTS for Inhibitors of the Functional Ribonucleoprotein Complex (vRNP) of Lymphocytic Choriomeningitis Arenaviruses (LCMV): Viability assay - alamar blue signal for LCMV Primary Screen (AID 1347085; calls by dose curve; tested in HEK293 reporter line; further: nearly all actives have a fitted effect of over 80% in size)
[4] = molecular target: Nucleoprotein (Lymphocytic choriomeningitis virus (strain Armstrong)) (UniProt P09992); test: qHTS for Inhibitors of the Functional Ribonucleoprotein Complex (vRNP) of Lymphocytic Choriomeningitis Arenaviruses (LCMV): LCMV Primary Screen - GLuc reporter signal (AID 1347086); further: nearly all actives have a fitted effect of over 70% in size
Nucleoprotein (Lymphocytic choriomeningitis virus (strain Armstrong)), sequence (P09992 whole entry, looked up): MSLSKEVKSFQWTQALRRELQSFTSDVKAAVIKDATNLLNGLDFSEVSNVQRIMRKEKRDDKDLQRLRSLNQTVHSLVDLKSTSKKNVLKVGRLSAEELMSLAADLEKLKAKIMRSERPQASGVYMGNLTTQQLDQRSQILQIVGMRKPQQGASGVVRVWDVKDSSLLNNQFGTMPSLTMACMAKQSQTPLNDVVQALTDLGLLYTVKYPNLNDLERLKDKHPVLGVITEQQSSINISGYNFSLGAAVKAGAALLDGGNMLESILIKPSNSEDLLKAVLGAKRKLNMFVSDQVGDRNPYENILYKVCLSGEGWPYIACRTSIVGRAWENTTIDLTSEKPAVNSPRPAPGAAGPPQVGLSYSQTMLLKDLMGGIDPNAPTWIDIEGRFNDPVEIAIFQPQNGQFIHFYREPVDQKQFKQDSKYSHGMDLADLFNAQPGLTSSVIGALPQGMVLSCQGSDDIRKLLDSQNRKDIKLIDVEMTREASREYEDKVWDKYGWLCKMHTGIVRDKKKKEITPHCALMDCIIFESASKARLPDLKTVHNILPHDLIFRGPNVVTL
Potency means the concentration at half of the fitted maximal effect.

SMILES | Potency [1] | Potency [2] | Potency [3] | Potency [4]
COc1cc2c(c(OC)c1OC)-c1c(cc3c(c1OC)OCO3)[C@@H](OC(C)=O)[C@H](C)[C@H](C)C2 | inactive | inactive | inactive | inactive
CC1(C)C2CC[C@]3(C)C(CC=C4[C@@H]5C[C@@](C)(CO)[C@@H](O)C[C@]56C[C@@H](OC6=O)[C@]43C)[C@@]2(C)CC[C@@H]1O (stereo not given in full) | inactive | inactive | inactive | inactive
C[C@H]1O[C@H](O[C@H]2[C@H](O)[C@@H](O)[C@@H](O[C@H]3[C@H](O)[C@@H](O)C(O)O[C@H]3CO)O[C@H]2CO)[C@H](O)[C@@H](O)[C@H]1N[C@H]1C=C(CO)[C@@H](O)[C@H](O)[C@@H]1O (stereo not given in full) | inactive | inactive | inactive | inactive
CC/C=C\CCOC(=O)CC | inactive | inactive | inactive | inactive
O=C1O[C@@H](c2ccc(O)cc2)Cc2cccc(O)c21 | inactive | inactive | inactive | inactive
CC(C)(O)CC[C@@H](O)[C@](C)(O)C1CC[C@@]2(O)C3=CC(=O)[C@]4(O)C[C@@H](O)[C@@H](O)C[C@]4(C)C3CC[C@]12C (stereo not given in full) | inactive | inactive | inactive | inactive
CC1=CC(C/C(C)=C/COc2ccc3ccc(=O)oc3c2)OC1=O (stereo not given) | inactive | inactive | inactive | inactive
OC[C@H]1O[C@@H]2O[C@H]3[C@H](O)[C@@H](O)[C@@H](O[C@H]4[C@H](O)[C@@H](O)[C@@H](O[C@H]5[C@H](O)[C@@H](O)[C@@H](O[C@H]6[C@H](O)[C@@H](O)[C@@H](O[C@H]7[C@H](O)[C@@H](O)[C@@H](O[C@H]8[C@H](O)[C@@H](O)[C@@H](O[C@H]9[C@H](O)[C@@H](O)[C@@H](O[C@H]1[C@H](O)[C@H]2O)O[C@@H]9CO)O[C@@H]8CO)O[C@@H]7CO)O[C@@H]6CO)O[C@@H]5CO)O[C@@H]4CO)O[C@@H]3CO | inactive | inactive | inactive | inactive
CC1=CC(=O)[C@H]2C[C@@H]1C2(C)C | inactive | inactive | inactive | inactive
CC(=O)NC(Cc1cnc[nH]1)C(=O)O (stereo not given) | inactive | inactive | inactive | inactive
N[C@@H](CCCCNC(=O)CCCC[C@@H]1SC[C@H]2NC(=O)N[C@H]12)C(=O)O | inactive | inactive | inactive | inactive
CC(C)c1ccc(C=O)cc1 | inactive | inactive | inactive | inactive
C/C=C(\C)C(=O)OC(C)(C)[C@H]1Cc2cc3ccc(=O)oc3cc2O1 | inactive | inactive | inactive | inactive
COc1ccc(CC2c3cc(OC)c(OC)cc3CCN2C)cc1O (stereo not given) | inactive | inactive | inactive | inactive
CC1C2CC(CC2C2CCCC(O)C2)C1(C)C (stereo not given) | inactive | inactive | inactive | inactive
Cc1ccc([N+](=O)[O-])cc1S(=O)(=O)N(C)N=Cc1cnc2ccc(Br)cn12 | 21.7 nM (active) | 24.3 nM (active) | 61.1 nM (active) | 217 nM (active)
CC(=O)N1CCN(c2ccc(OCc3nn(C)c(C)c3-c3cccc4c(CCCOc5cc(C)c(Cl)c(C)c5)c(C(=O)O)n(Cc5cccnc5)c34)cc2)CC1 | inactive | inactive | inactive | inactive
Cc1[nH]c(C=C2C(=O)Nc3ccc(S(=O)(=O)Cc4c(Cl)cccc4Cl)cc32)c(C)c1C(=O)N1CCC[C@H]1CN1CCCC1 | inactive | inactive | inactive | inactive
COC1C(O)C(O)C(O)C(O)C1O (stereo not given) | inactive | inactive | inactive | inactive
COc1ccc(CC(=O)c2ccc(OC3OC(CO)C(O)C(O)C3O)cc2O)cc1 (stereo not given) | inactive | inactive | inactive | inactive

SMILES | Potency [1] | Potency [2] | Potency [3] | Potency [4]
C=C1CC23C[C@H]4[C@@H]5[C@@]6(C)C[C@H](OC(=O)c7ccccc7)[C@@H](OC(C)=O)[C@]57[C@@H]2[C@@H](OC(C)=O)[C@H]1[C@@H](O)[C@H]3[C@H]7N4C6 | inactive | inactive | inactive | inactive
COc1ccc(C=CC(=O)Nc2ccccc2C(=O)O)cc1OC | inactive | inactive | inactive | inactive
CCCCCCCCCO | inactive | inactive | inactive | inactive
C[C@]12CCC3C(CC[C@H]4C[C@H](O)CC[C@]34C)C1C[C@H](O)[C@@H]2O (stereo not given in full) | inactive | inactive | inactive | inactive
CC1(C)CCC[C@]2(C)[C@H]3CC(=O)O[C@]3(C)CC[C@@H]12 | inactive | inactive | inactive | inactive
CC12C=CC(=O)C=C1CCC1C2CCC2(C)C(C(=O)CO)CCC12 (stereo not given) | inactive | inactive | inactive | inactive
CCCCCCOC(=O)CCCCC | inactive | inactive | inactive | inactive
C=C1C2CC[C@]3(CCC4[C@@]5(C)CCC[C@@]4(CN(CCO)C5)[C@@H]3C2)[C@@H]1O (stereo not given in full) | inactive | inactive | inactive | inactive
CC12CCC3C(CCC4CC(O)CCC43C)C1CC(O)C2 (stereo not given) | inactive | inactive | inactive | inactive
O=C(Nc1ncc(SCCN2CCCC2)s1)[C@]1(c2ccc(S(=O)(=O)C3CC3)cc2)C[C@@H]1C1CCCCC1 | inactive | inactive | inactive | inactive
COc1ccc([C@@H]2CC(=O)c3c(O)cc(O[C@@H]4O[C@H](CO)[C@@H](O)[C@H](O)[C@H]4O[C@@H]4O[C@@H](C)[C@H](O)[C@@H](O)[C@H]4O)cc3O2)cc1 | inactive | inactive | inactive | inactive
O=C(O)[C@@H]1Cc2c([nH]c3ccccc23)C2CCC(=O)N21 (stereo not given in full) | inactive | inactive | inactive | inactive
Nc1nc(N)c2[nH]cnc2n1 | inactive | inactive | inactive | inactive
O=c1cc(-c2ccccc2)c2c(O)cc(O)cc2o1 | inactive | inactive | inactive | inactive
C/C(=C\C(=O)O)CC(=O)O | inactive | inactive | inactive | inactive
CC(C)N1[N]C(=C2C=c3cc(O)ccc3=N2)c2c(N)ncnc21 | 2730 nM (active) | 685 nM (active) | 1090 nM (active) | 611 nM (active)
COc1ccc2c(=O)c(-c3ccccc3)c(C)oc2c1 | inactive | inactive | inactive | inactive
CCC(=O)NC[C@H](Cc1ccc(OCCc2nc(-c3ccccc3)oc2C)cc1)NC(C)=CC(=O)c1ccc(C(F)(F)F)cc1 | inactive | inactive | inactive | inactive
NC1=N[C@H](O)[C@H]2C3O[C@]4(O)O[C@H](C(O)[C@@]2(N1)[C@@H]4O)C3(O)CO (stereo not given in full) | inactive | inactive | inactive | inactive
CCCCN | inactive | inactive | inactive | inactive

SMILES | Potency [1] | Potency [2] | Potency [3] | Potency [4]
CC(=O)OC[C@H]1O[C@@H](Oc2cc(O)cc3oc(-c4ccc(O)cc4)cc(=O)c23)[C@H](O[C@@H]2O[C@@H](C)[C@H](O)[C@@H](O)[C@H]2O)[C@@H](O)[C@@H]1O | inactive | inactive | inactive | inactive
CC(C)C[C@H](NC(=O)c1cc2ccccc2s1)C(=O)N1CCN(C(=O)[C@H](CO)NS(=O)(=O)c2ccc(Cl)cc2Cl)CC1 | inactive | inactive | inactive | inactive
Cc1ccc(C(C)(C)O)cc1 | inactive | inactive | inactive | inactive
COc1ccc2c(Oc3ccc(NC(=O)c4c(C)n(CC(C)(C)O)n(-c5ccccc5)c4=O)nc3)ccnc2c1 | inactive | inactive | inactive | inactive
CCCCCCCCCCCCC | inactive | inactive | inactive | inactive
C=C(C)c1cc2c(ccc3ccc(=O)oc32)o1 | inactive | inactive | inactive | inactive
C/C=C(\C)C(=O)O[C@H](c1cc2ccc(=O)oc2cc1OC)[C@@H](O)C(C)(C)O | inactive | inactive | inactive | inactive
COc1ccc(/C=C/C(=O)c2c(OC)cc(O)cc2OC)cc1 | inactive | inactive | inactive | inactive
CC(C)CC(=O)OC(C)(C)[C@@H]1Cc2c(ccc3ccc(=O)oc23)O1 | inactive | inactive | inactive | inactive
C[C@@H]1CC[C@@]23COC(=O)C2=CCC[C@@H]3[C@@]1(C)CC/C(=C/CO)CO | inactive | inactive | inactive | inactive
OC/C=C/c1ccccc1 | inactive | inactive | inactive | inactive
CS(C)(=O)=O | inactive | inactive | inactive | inactive
COc1c(C(=O)/C=C/c2ccccc2)ccc2c1C=CC(C)(C)O2 | inactive | inactive | inactive | inactive
CC(=O)O | inactive | inactive | inactive | inactive
CC(C)C(=O)COc1c2occc2cc2ccc(=O)oc12 | inactive | inactive | inactive | inactive
Cc1ncsc1CCO | inactive | inactive | inactive | inactive
COc1c(O)cc2c(=O)oc3c(OC)c(O)cc4c(=O)oc1c2c34 | inactive | inactive | inactive | inactive
C=C(C)[C@@H]1CC[C@@H](C)C[C@@H]1O | inactive | inactive | inactive | inactive
Cc1ccc2oc3ccccc3c(=O)c2c1 | inactive | inactive | inactive | inactive
CCCCCCCCCCCC(C)=O | inactive | inactive | inactive | inactive

Source: PubChem BioAssay (NCATS)
